# High-throughput results deposited in PubChem BioAssay by National Center for Advancing Translational Sciences (NCATS).
# Nrf2 inh: blocks Nrf2 signaling; A549 ARE-Fluc reporter, luciferase luminescence, 18-24 h; Potency, µM (top dose mostly 46 µM), without a hit: at the highest dose activity change, negative = inhibition, usual class: inhibitors; 360,000 compounds, 2.1% hits; note: potency is the fitted concentration of half-maximal effect; % is set by controls: 0 for no effect and ±100 for the full control effect; nearly all actives have a fitted effect of over 60% in size
#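 Concentration-response testing used A549 ARE_Fluc cells at 5000 cells/well. Following an 18-24 h compound incubation, viability was read by fluorescence (Ex 405/Em 525) and luciferase output by luminescence.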
# p53 reactivation: mutant p53 re-activation in reporter cells | AID 504706 | Potency, µM (top dose mostly 92.2 µM), without a hit: at the top dose activity change, positive = activation, usual class: activators | 320,000 compounds, 0.063% hits | H1299 p53-A138V BP100-luciferase reporter, luminescence, 24 h; note: potency is the fitted concentration of half-maximal effect; % of control where 0% means no effect; nearly all actives have a fitted effect of over 45% in size
#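 p53-null H1299 cells stably carrying temperature-sensitive p53-A138V and a BP100-luciferase reporter were pinned with compounds (4-point, 1:5 series) and held 24 hrs at 37 deg C. Luminescence was read 10 min after detection reagent.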
# IL2 activator: activators of IL-2; IL-2 activation reporter assay, cell-based qHTS; stimulated with anti-CD3/CD4/CD28 beads; in transgenic mouse T cells; 360,000 compounds, 0.065% hits; activation, % (series mostly up to about 46 µM); AID 652025; in the data active = activation above about 50%; inconclusive = mostly about 30% to 49%; note: 0% is about no effect
#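 Quantitative HTS in unstimulated transgenic mouse T cells, with memory T cells as non-tolerant control and PMA/ionomycin as tolerance-bypass control. Compound pretreatment lasted 60 minutes before 18 h bead stimulation; EGFP/DsRed fluorescence read.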
# BRCA1 expr up: increases BRCA1 expression | MCF7-BRCA1-FFLuc reporter, luminescence, 48 h; response scale: scaled: vehicle 0%, 10 µM genistein 100% | Potency, µM (highest dose often 46.1 µM), for inactives: at the highest dose activation, most hits filed as activators | 380,000 compounds, 1.1% hits | AID 624202; note: potency is the fitted concentration of half-maximal effect; nearly all actives have a fitted effect of over 80% in size
#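 Cells: MCF7-BRCA1-FFLuc, 2000/well. Exposure: 48 h, 37 °C, 5% CO2. Read: luminescence, 15 min post-substrate. Controls: genistein 10 microM (maximal activation), DMSO (neutral).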
# A549 tox: kills or reduces viability of A549 cells in Nrf2 counter-screen. A549 ARE-Fluc cells, CellTiter-Fluor viability, 18-24 h. Potency, µM (top dose mostly 46 µM), without a hit: top-dose activity change, negative = cytotoxicity, actives largely listed as inhibitors. 390,000 compounds, 0.16% hits. AID 504648; note: potency is the fitted concentration of half-maximal effect; % is set by controls: 0 for no effect and ±100 for the full control effect
#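 A549 ARE-Fluc cells in 5% FBS OPTI-MEM, 5000 cells/well, rested 2 h then exposed to compounds in concentration-response for 18-24 h at 37 °C. Viability by CellTiter-Fluor fluorescence (Ex 405/Em 525) after 30 min; luciferase luminescence (BugLite, 15 min, RT) read afterwards.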
# Nrf2 activator: Nrf2 pathway activation; AREc32 ARE-luciferase reporter (MCF7-derived line), luminescence, 24 h; Potency, µM (titrated, usually from 46.1 µM), for inactives: top-dose activation, usual class: activators; 410,000 compounds, 0.31% hits; note: potency is the fitted concentration of half-maximal effect; % of control where 0% means no effect; nearly all actives have a fitted effect of over 65% in size
#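 Steps: seed AREc32_Fluc cells (1000/well, 5% FBS OPTI-MEM); incubate overnight at 37 deg C; add 23 nL compound; incubate 24 hr; add Steady-Glo; hold 30 min RT; read luminescence.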
# * = called active by the depositor; u = inconclusive; x = not tested or not shown; [ ] = dose if it differs, or a comment. In the library only some 3.2% were active in any assay of this set; here they are far more common. Unless noted, calls come from the whole dose curve; as a rule, active = well fitted curve in the direction sought with a large enough effect; inconclusive = small, poorly fitted or top-dose-only effect, or another doubt; inactive = no such curve, though single readings can be large; an effect the other way counts as inactive or inconclusive.
SMILES,Nrf2 inh,p53 reactivation,IL2 activator,BRCA1 expr up,A549 tox,Nrf2 activator
Cc1cc(C)n2nc(SCC#N)nc2n1,12.5%,3.2%,-1.9,1.3%,-0.1%,0.3%
O=C(C[n+]1cc(Br)cc(Br)c1)c1ccc2ccccc2c1,x,x,x,11.2%,x,x
CCc1ccc(C(=O)Cc2cc3cccc(OC)c3oc2=O)cc1,4.8%,13.2%,-0.6,11.2µM*,0.0%,6.2%
CCOC(=O)C1CCN(c2c(C(=O)c3ccc(OCC)cc3)cnc3ccc(OC)cc23)CC1,-8.6%,x,x,x,-5.4%,-1.2%
CCOC(=O)c1ccc(N2C(=O)c3n[nH]c(C)c3C2c2ccccc2OC)cc1 (centres undefined),8.2µM*,x,x,0.0%,-1.9%,5.1%
COc1ccc(NC(=O)C#Cc2ccccc2)cc1OC,8.2µM*,-60.1%,-2.0,-9.9%,-7.6%,11.7%[9.22 µM]
Cc1ccc(NC(=O)CSc2nccn2Cc2ccccc2)cc1C,u,u,-0.2,8.91µM*,-3.6%,5.2%
CC(C)(C)c1ccc(NC(=O)CC2(C(F)(F)F)OCCO2)cc1,u,u,2.1,3.55µM*,-2.8%,-0.5%
O=C(Nc1ccccc1)C1CCCN(C(=O)c2ccc(Cl)cc2)C1 (centres undefined),u,-0.9%,0.8,-10.9%,0.5%,-0.3%
COCCNC(=O)CSc1nc(-c2ccc(C)cc2)[nH]c1-c1ccc(OC)cc1,6.6%,x,x,x,2.0%,1.4%
Cc1ccc(NC(=O)CSc2nc3ccccc3c3nc(CCc4c(C)n[nH]c4C)nn23)cc1F,13µM*,-4.4%,0.3,-27.8%,u,-0.3%
CSc1cccc(NC(=O)C2CCCN(S(=O)(=O)c3ccc4c(c3)CCCN4C(C)=O)C2)c1 (centres undefined),x,x,x,x,1.3%,4.1%
Nc1nc(SCC(=O)Nc2cccc(Oc3ccccc3)c2)n[nH]1,16.4µM*,3.6%,-1.6,-0.6%,-2.8%,3.9%
O=c1[nH]c(=S)[nH]c2n[nH]nc12,x,x,x,13.5%,x,x
O=C(NCCCCc1ccccc1)c1nn(-c2ccccc2)nc1CO,23.1µM*,x,x,x,-7.0%,-0.9%
CC(C)c1ccc(NC(=O)Cn2nnc(C(=O)NCc3ccc(Cl)cc3)c2N)cc1,u,x,x,x,-5.2%,0.3%
CC(C)(C)NC(=O)CSc1nc2ccc(NC(=O)CSc3nnc(N)s3)cc2s1,20.6µM*,-20.8%,-1.1,-23.4%,-5.2%,-0.8%
O=C1Nc2ccccc2-n2nnnc2C1N1CCN(c2ccc(C(F)(F)F)cn2)CC1 (centres undefined),x,x,0.1,x,x,x
CCc1ccc(-n2c(=O)c3c4c(sc3n(CC(=O)NC(C)CC)c2=O)CCCC4)cc1 (centres undefined),4.7%,x,x,0.9%,2.1%,0.2%
Fc1ccc(CSc2ncnc3c2ncn3C2CCCCO2)cc1 (centres undefined),-4.2%,x,-2.5,7.08µM*,-0.3%,5.0%
O=C(c1ccc(Cl)c(S(=O)(=O)N2CCCC2)c1)N1CCCCC1,-10.9%,8.8%,-3.0,-8.0%,1.5%,-0.2%
COc1ccc(-c2cc(C(F)(F)F)n3nc(C(=O)N4CCCCC4)cc3n2)cc1,u,-4.6%,1.2,-26.6%,-3.9%,-0.4%
COc1ccc(OCc2cc(C(=O)N(C)Cc3cnccn3)no2)c(Cl)c1,5.4%,22.9%,-2.9,8.91µM*,5.1%,0.0%
CC1=C(C(=O)OC(C)C)C(c2cn(-c3ccccc3)nc2-c2cccs2)NC(=O)N1 (centres undefined),18.4µM*,-7.2%,-1.5,-67.6%,u,2.3%
Cc1cc(O)c(C(=O)/C=C/c2cccc([N+](=O)[O-])c2)c(=O)o1,4.8%,0.2%,-3.4,-27.8%,2.5%,22.4µM*
SMILES,Nrf2 inh,p53 reactivation,IL2 activator,BRCA1 expr up,A549 tox,Nrf2 activator
Cc1ccc(OCCOCCn2c(-c3ccc(Cl)cc3)nc3ccccc3c2=O)cc1,1.2%,x,x,x,11.1%,4.4%
CN1C(=O)CSc2ccc(NC(=O)Nc3ccccn3)cc21,u,0.3%,-2.4,3.98µM*,-4.8%,8.4%
CN(N=Nc1ccc([N+](=O)[O-])cc1)c1ccccc1,u,u,-4.6,3.55µM*,-12.6%,7.1%
Fc1ccccc1-c1ccc(/C=N/Nc2nc3ccccc3[nH]2)o1,u,35.5µM*,-2.3,-34.1%,3.7%,11.2µM*
Cc1c(C(=O)Nc2ccc(F)cc2)nnn1-c1cccc(C(F)(F)F)c1,20.6µM*,3.3%,-0.2,15.6%,-15.0%,2.9%
Cc1ccc(Nc2sc(C(=O)c3ccccc3)c(N)c2S(=O)(=O)c2ccccc2)c(C)c1,1.9%,x,x,x,-12.4%,-0.1%
CON(C)C(=O)/C=C/c1ccc([B-](F)(F)F)cc1,u,x,0.2,14.1µM*,4.4%,7.2%
Oc1cccc(/C=C/c2ccc3cccc(O)c3n2)c1,-3.8%,u,-6.0,-67.6%,-3.4%,4.47µM*
Cc1ccc(-c2[nH]n3c(=O)c4c(nc3c2C)CCCC4)cc1,5.9%,12.0%,-0.1,11.8%[1.84 µM],-2.1%,1.0%
NCCNc1ncnc2ccc(-c3ccc4c(c3)OCO4)cc12,-16.1%,x,x,x,-22.3%,x
O=C(Nc1ccc(F)cc1)c1cccnc1NCCc1ccccc1,u,4.4%,-5.4,-38.9%,-4.4%,0.1%
Cc1ccc2occ(CC(=O)Nc3ccc(S(=O)(=O)N4CCC(C)CC4)cc3)c2c1,25.9µM*,x,x,x,-12.5%,-0.4%
COc1ccccc1CNC(=O)c1cccc(Nc2nc3ccccc3n3nnnc23)c1,5.6%,x,x,x,0.7%,0.3%
COc1ccccc1N(CC(=O)Nc1cccc(C(F)(F)F)c1)S(C)(=O)=O,-4.0%,0.5%,1.0,-19.5%,1.0%,0.2%
CCOC(=O)Nc1ccc2c(CNC(C)c3ccccc3OC)cc(=O)oc2c1 (centres undefined),13µM*,-11.4%,-0.4,-26.4%,u,4.0%
C=Cc1cccc(NC(=O)c2ccc(NC(=O)c3ccco3)cc2)c1,10.3µM*,-17.8%,-0.5,53.5%,0.2%,0.6%
CCc1nnc(NC(=O)c2ccc(NC(=O)C(C)C)cc2)s1,6.5%,5.0%,-0.1,11.2µM*,6.1%,4.1%
Cc1ccccc1Cn1nc(C)c(NC(=O)c2noc3c2CC(C(C)(C)C)CC3)c1C (centres undefined),8.2µM*,-9.7%,-1.6,-46.7%,-5.7%,0.2%
Nc1c(C(=O)c2ccc(Br)s2)oc2ccccc12,-31.9%,u,-1.0,-12.0%,-1.8%,3.16µM*
CC1=CC(c2ccccc2)=Nc2ccc(C)cc2N1,u,u,-0.4,7.08µM*,u,3.2%
